For 19 compounds, outcome and AC50 results are on record in PubChem BioAssay (EPA / NIEHS).

Results filed as inconclusive are left out. Active and inactive are the calls of the source. Rule for the calls: active = hit-call score of the fitted dose curve at least 0.9, where 1 is the maximum; inconclusive = response in the unintended direction; inactive = score below 0.9.

For orientation: AC50 means the midpoint of the concentration-response curve, whichever way the signal moves.

The assay can be described thus: Tanguay_ZF_120hpf_NC_legacy: (Legacy) Oregon State University Tanguay Lab 120 Hour Post-fertilization zebrafish Assay for Notochord and Tail Malformation (AID 2283656). Summed up: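 Dechorionated 5D zebrafish, 1/well from 6 hpf; static exposure to 120 hpf, 28C, sealed, dark; final DMSO 0.64% v/v. NC scored binary (present/absent); dead embryos not scored. Fit vs DMSO baseline, gain direction.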
With `O=C1c2c(O)cccc2Cc2cccc(O)c21`, the result was inactive. On the same count and under the same terms, the entry for `NC(=Nc1ccccc1)Nc1ccccc1` is “inactive”; for `COC(=O)CCC(=O)OC` it is “inactive”.

As for `CN(C)C(=O)NC1(c2ccccc2)CCN(CCC[C@]2(c3ccc(Cl)c(Cl)c3)CCCN(C(=O)c3ccccc3)C2)CC1`, the call was inactive. In the case of `Oc1ccccc1O`, the result was inactive. Still for that read-out and setting: then `Cc1c(C)c2c(c(C)c1O)CCC(C)(COc1ccc(CC3SC(=O)NC3=O)cc1)O2` (centres undefined), with “inactive”; and `CCCC[C@H]1CN(CC2CCOCC2)C(=O)OC12CCN(C1(C)CCN(C(=O)c3c(C)ncnc3C)CC1)CC2`, with “inactive”; and `CCCCCCC(CCCCCCCCCCC(=O)OCC(COC(C)=O)OC(C)=O)OC(C)=O` (centres undefined), with “inactive”. On to `O=C(O)CN(CC(=O)O)CC(=O)O`, for which the compound was called inactive. Regarding `S=c1[nH]c2ccccc2s1`, the AC50 was 51.8 µM (active).

As to `CS(=O)(=O)c1ccc([C@@H](C[C@H]2CCC(=O)C2)C(=O)Nc2cnccn2)cc1Cl`, the result was inactive. Still for that read-out and setting: the entry for `CCc1nc(N)nc(N)c1-c1ccc(Cl)cc1` is “inactive”. Same read-out and setting: then `COC(=O)[C@H]1[C@H]2C[C@@H]3c4[nH]c5cc(OC)ccc5c4CCN3C[C@H]2C[C@@H](OC(=O)c2cc(OC)c(OC)c(OC)c2)[C@@H]1OC`, with “inactive”; and `CCOCCOCCO`, with “inactive”; and `CN(C)CCCN(C)CCCN(C)C`, with “inactive”. Same read-out and setting: then `O=[Si]=O`, with “inactive”. For the compound `CCC(C)N(C)C(=O)c1cc2ccccc2c(-c2ccccc2Cl)n1` (centres undefined), the compound was called inactive. The same measure, in the same setting: then `O=C(O)c1[nH]n(-c2ccc(S(=O)(=O)O)cc2)c(=O)c1N=Nc1ccc(S(=O)(=O)O)cc1`, with “inactive”; and `CN(C)CCCN1c2ccccc2Sc2ccc(Cl)cc21`, with “inactive”.
